Compounds with a hit are over-represented: about 8% of the library has one in this group of screens.
FMDV antiviral – High Throughput Screening for Foot and Mouth Disease Virus Antivirals. AID 1159524, 2015. FMDV antiviral cell-based qHTS. actives 1.2% (n = 410,000). Potency, µM (doses to about 57.9 µM), usual class: inhibitors; calls by dose curve; tested in HEK293T cells; also: read-out not given here; nearly all actives have a fitted effect of over 45% in size
SARS PLP yeast – qHTS of Yeast-based Assay for SARS-CoV PLP; S. cerevisiae expressing SARS-CoV PLpro, growth rescue; actives 0.19% (n = 330,000); Potency, µM (doses to about 32.9 µM), actives largely listed as activators; calls by dose curve; also: nearly all actives have a fitted effect of over 55% in size
HCV inh – qHTS Assay for Inhibitors of Hepatitis C Virus (HCV) | actives 3.4% (n = 340,000) | Potency, µM (series often up to 41.8 µM), most hits filed as inhibitors | Huh7.5.1 HCVcc-Cre infection, luciferase reporter, 44 h; active = well fitted inhibition curve with a large enough effect; inconclusive = small, poorly fitted or top-dose-only effect, or another doubt; inactive = no such curve, though single readings can be large or run the other way
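Infectious HCV cell culture screen: compound-treated cells (1,000/well, pre-plated 4 h) are infected with HCVcc-Cre at roughly 0.5 moi and grown 44 h. Infection is quantified by luciferase signal after 15 min substrate incubation at room temperature.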
Lassa entry inh – qHTS for Inhibitors of binding or entry into cells for Lassa Virus; Lassa virus pseudotype entry inhibition, cell reporter; Potency, µM (top dose mostly 37.9 µM), hits mostly inhibitors; actives 1.2% (n = 300,000); calls by dose curve; tested in HEK293 cells; also: nearly all actives have a fitted effect of over 50% in size
Marburg entry inh – qHTS for inhibitors of binding or entry into cells for Marburg Virus | Potency, µM (highest dose often 37.8 µM), actives largely listed as inhibitors | Marburg virus pseudotyped entry inhibition, cell reporter | actives 1.8% (n = 300,000) | AID 540276, 2011; calls by dose curve; tested in HEK293 cells
HCMV antiviral – qHTS Assay for inhibitors of the human cytomegalovirus (HCMV); HFF cells, HCMV-luciferase reporter, 72 h; stronger effect = lower value; activity change, negative = inhibition, % at 57.5 µM; AID 1259415, 2018; actives 4.5% (n = 410,000); in the data active = activity change below about -60%; inconclusive = no clear call, values can overlap the other calls; inactive = above about -39%
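Compounds were evaluated in HFFs infected with an HCMV luciferase reporter virus (MOI 1 PFU/cell). Luciferase in lysates collected 72 h post infection served as the replication measure.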
Of the large screens only hits and unclear results are named; the others gave an inactive call; ! = a repeat was not active.

O=C(NCCc1ccc2c(c1)OCCO2)c1cc(S(=O)(=O)N2CCCC2)ccc1Br	HCV inh inconclusive (no result: SARS PLP yeast)
Nc1[nH]c(C(=O)c2ccccc2)c(-c2ccc(F)cc2)c1C(=O)NCCc1c[nH]c2ccccc12	none (no result: SARS PLP yeast, HCV inh, Lassa entry inh, Marburg entry inh)
COc1ccc(/C=C2\CCCC3C2=NN(C(=O)CSc2ncn[nH]2)C3c2ccc(OC)cc2)cc1 (centres undefined)	HCV inh 13µM, Lassa entry inh inconclusive, Marburg entry inh inconclusive
C=C(C)C(=O)Oc1ccc(N=Nc2ccc(C)cc2)ccc1=O	FMDV antiviral inconclusive, HCV inh 11µM, Lassa entry inh inconclusive, Marburg entry inh inconclusive (no result: SARS PLP yeast)
CCN(CC)c1ccc(-c2nnc(SCC(=O)Nc3ccccc3C#N)n2-c2ccccc2)cc1	FMDV antiviral inconclusive, HCV inh inconclusive, Lassa entry inh 11µM, Marburg entry inh inconclusive
CC(=O)SC1CC2=CC(=O)CCC2(C)C2CCC3(C)C(CCC34CCC(=O)O4)C12 (centres undefined)	HCV inh inconclusive, HCMV antiviral -63
Cc1occc1-c1nc(-c2ccncc2)no1	none
CCCn1c(=O)n(C)c(=O)c2c(SCC(=O)NCC(c3ccccc3)N(C)C)nc(CC(C)C)nc21 (centres undefined)	HCV inh inconclusive, Lassa entry inh inconclusive, Marburg entry inh inconclusive
Cc1cc(Br)c(NC(=O)CCl)c(Br)c1	FMDV antiviral inconclusive, Marburg entry inh inconclusive, HCMV antiviral -66
O=C(/C=C/c1ccc(Cl)cc1)Nc1ccc(CN2CCOCC2)cc1	FMDV antiviral inconclusive, HCV inh inconclusive, Marburg entry inh inconclusive, HCMV antiviral -89
COc1ccc(C(=O)NC2CCc3ccccc32)cc1OC1CCN(C(C)=O)CC1 (centres undefined)	none
CCNc1c([N+](=O)[O-])c(=O)n(CC)c2ccccc12	none
CN(C)CCC(=O)N1c2ccccc2Sc2ccc(Cl)cc21	HCV inh 6.3µM, Marburg entry inh inconclusive, HCMV antiviral inconclusive
Cc1ccc(C(=O)Nc2ccc(-c3nc4ccccc4s3)cc2C)cc1C	Marburg entry inh inconclusive (no result: SARS PLP yeast, HCV inh)
COc1ccc(C(=O)Nc2nc(-c3nnn(-c4ccc(C(C)C)cc4)c3C)ns2)cc1	HCMV antiviral inconclusive (no result: SARS PLP yeast, HCV inh, Marburg entry inh)
Cc1ccc(C(OCC(O)CNCc2ccc(F)cc2)c2ccccc2)cc1 (centres undefined)	FMDV antiviral inconclusive, HCV inh 8.91µM, HCMV antiviral -102.0 (no result: Lassa entry inh, Marburg entry inh)
N/C(=N\OC(=O)c1cccc(Cn2cc(C(F)(F)F)ccc2=O)c1)c1ccc(Cl)cc1	FMDV antiviral inconclusive, HCMV antiviral -64.5
CC1CN(CC(=O)NCCC2COc3ccccc3O2)Cc2cc(Cl)ccc2O1 (centres undefined)	none (no result: SARS PLP yeast, HCV inh, Lassa entry inh, Marburg entry inh, HCMV antiviral)
Cc1ccc(N2C(=O)C3CCC(C)(C2=O)C3(C)C)cc1 (centres undefined)	none
CCc1cc(=O)oc2cc(C)cc(OCC(=O)NC(Cc3c[nH]c4ccc(O)cc34)C(=O)O)c12 (centres undefined)	none (no result: Lassa entry inh, Marburg entry inh)
CC(C)(C)c1ccc(C(=O)Nc2ccc([N+](=O)[O-])cn2)cc1	Lassa entry inh inconclusive
CN(C)CCOC(c1ccc(Cl)cc1)c1ccccn1 (centres undefined)	HCV inh inconclusive (no result: Lassa entry inh, Marburg entry inh)
O=C(CSc1ccccc1)NCc1ccc2c(c1)CCN2C(=O)c1ccccc1	Lassa entry inh inconclusive (no result: SARS PLP yeast, HCV inh, Marburg entry inh)
CCOc1ccccc1NC(=O)/C(C#N)=C/c1c(C)nn(-c2ccccc2)c1Cl	Lassa entry inh inconclusive
NC(=O)COc1ccc(/C=C2\C(=O)ON=C2c2ccccc2)cc1	FMDV antiviral 25.1µM, Marburg entry inh inconclusive
Cn1c2ccc(F)cc2c2nnc(SCCN3CCCCC3)nc21	HCV inh 11.2µM, HCMV antiviral -86.2!
COc1cc(OC)cc(C(=O)NC(=S)Nc2cc3oc4ccccc4c3cc2OC)c1	HCV inh 1.8µM, Lassa entry inh inconclusive, Marburg entry inh inconclusive
CCCCNC(=O)c1c(-c2ccccc2)c(-c2ccccc2)nn(C)c1=O	Lassa entry inh inconclusive (no result: SARS PLP yeast, HCV inh)
OCC1OC(n2cnc3c(=S)nc[nH]c32)C(O)C1O (centres undefined)	none (no result: SARS PLP yeast, HCV inh, Lassa entry inh, Marburg entry inh, HCMV antiviral)
